Active and inactive are the calls of the source. How the source made its calls: active means hit-call score of the fitted dose curve at least 0.9, where 1 is the maximum; inactive means score below 0.9.

Read-out in assay [1]: Tissue plasminogen activator (tPA), PLAT (gene 5327)
Kind of assay: BSK_BE3C_tPA: BioMAP Diversity Plus: BE3C Assay for Tissue plasminogen activator (tPA) Biomarker Activity (AID 2283041).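 On outcome: tPA level quantified by ELISA one day after compound addition.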 To be noted: primary human bronchial epithelial cells; actives raise or lower the signal. An outline of the steps:
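Primary human lung bronchial epithelial cultures receive test chemical; after 24 h, tPA is quantified by ELISA, and gain or loss of signal is fitted bidirectionally relative to DMSO baseline.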

Read-out in assay [2]: Interleukin-8 (IL8), CXCL8 (gene 3576)
Kind of assay: BSK_CASM3C_IL8: BioMAP Diversity Plus: CASM3C Assay for Interleukin-8 (IL8) Biomarker Activity (AID 2283042).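 Further: IL-8 protein level quantified by ELISA.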 To be noted: primary human coronary artery smooth muscle cells; actives raise or lower the signal.

Read-out in assay [3]: Human Leukocyte Antigen - DR isotype (HLADR), HLA-DRA (gene 3122)
As to the kind of experiment: BSK_CASM3C_HLADR: BioMAP Diversity Plus: CASM3C Assay for Human Leukocyte Antigen - DR isotype (HLADR) Biomarker Activity (AID 2283043).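 Further: cell-surface HLA-DR protein level quantified by ELISA.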 Conditions: primary human coronary artery smooth muscle cells; actives raise or lower the signal.

Read-out in assay [4]: Macrophage colony-stimulating factor (MCSF), CSF1 (gene 1435)
As to the kind of experiment: BSK_CASM3C_MCSF: BioMAP Diversity Plus: CASM3C Assay for Macrophage colony-stimulating factor (MCSF) Biomarker Activity (AID 2283044).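 Further: M-CSF protein amount quantified by ELISA after 24 h exposure.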 To be noted: primary human coronary artery smooth muscle cells; actives raise or lower the signal.

Read-out in assay [5]: Low-density lipoprotein receptor (LDLR), LDLR (gene 3949)
Kind of assay: BSK_CASM3C_LDLR: BioMAP Diversity Plus: CASM3C Assay for Low-density lipoprotein receptor (LDLR) Biomarker Activity (AID 2283045).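 Further: LDLR protein level on the cell surface quantified by ELISA.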 Conditions: primary human coronary artery smooth muscle cells; actives raise or lower the signal.

Read-out in assay [6]: Monocyte Chemoattractant Protein-1 (MCP1), CCL2 (gene 6347)
As to the kind of experiment: BSK_CASM3C_MCP1: BioMAP Diversity Plus: CASM3C Assay for Monocyte Chemoattractant Protein-1 (MCP1) Biomarker Activity (AID 2283046).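 Further: MCP-1 level quantified by ELISA 24 h after dosing.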 Conditions: primary human coronary artery smooth muscle cells; actives raise or lower the signal.

Assay [7] in a line: BSK_CASM3C_Proliferation: Cell Proliferation Assessment in the BioMAP Diversity Plus: CASM3C Assay (AID 2283047).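 Further: sulforhodamine B total protein stain as relative cell number at 560 nm; sub-confluent cells exposed 48 h before staining; fitted both ways against DMSO so gain or loss of cell number.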 Conditions: primary human coronary artery smooth muscle cells.
Read-out in assay [8]: Monokine induced gamma interferon (MIG), CXCL9 (gene 4283)
Kind of assay: BSK_CASM3C_MIG: BioMAP Diversity Plus: CASM3C Assay for Monokine induced gamma interferon (MIG) Biomarker Activity (AID 2283048).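 Further: MIG protein level measured by ELISA.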 Conditions: primary human coronary artery smooth muscle cells; actives raise or lower the signal.

Read-out in assay [9]: serum amyloid A (SAA), SAA1 (gene 6288)
As to the kind of experiment: BSK_CASM3C_SAA: BioMAP Diversity Plus: CASM3C Assay for serum amyloid A (SAA) Biomarker Activity (AID 2283049).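 Further: SAA protein level quantified by ELISA.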 To be noted: primary human coronary artery smooth muscle cells; actives raise or lower the signal.

Assay [10] in a line: BSK_CASM3C_SRB: Viability Assessment in the BioMAP Diversity Plus: CASM3C Assay (AID 2283050).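 Further: total protein by SRB staining as cytotoxicity measure in parallel cultures; cells exposed to compound for 24 h.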 Conditions: primary human coronary artery smooth muscle cells.

Take `CCOC(=O)CC(=O)CCl`: the AC50 (commonly the midpoint of the concentration-response curve, whichever way the signal moves) in assay [1] is 3.97 µM (active); in assay [3], 8.67 µM (active); in assay [4] it was 20 µM (active); in [7], 26.3 µM (active); in assay [8] it was 31.6 µM (active); in [10], 25.7 µM (active). Also, the outcome in assay [2], in [5], in assay [6] and in assay [9] was inactive.

Turning to `O=C1C=CC(=O)c2ccccc21`, the AC50 is 3.27 µM (active) in assay [1]; 20 µM (active) in [2]; 2.45 µM (active) in assay [3]; 5.16 µM (active) in assay [4]; 10.8 µM (active) in assay [5]; 8.9 µM (active) in [6]. For the same compound, the AC50 in [7] was 0.474 µM (active); in [8], 30.1 µM (active); in assay [9] it was 3.37 µM (active); in assay [10], 8.33 µM (active).

On to `CC(C)(COCC1CO1)COCC1CO1` (stereo not given), for which the result in [1], in assay [2], in [3], in assay [4], in [5] and in assay [6] was inactive. The result in [7], in assay [8], in assay [9] and in [10] was inactive.

As for `O=S(=O)(c1ccc(Cl)cc1)c1cc(Cl)c(Cl)cc1Cl`, the result in assay [1], in assay [2], in assay [3], in assay [4], in assay [5] and in assay [6] was inactive. Further, the result in [7], in assay [8], in assay [9] and in assay [10] was inactive.

Take `Cc1c([N+](=O)[O-])c(C)c([N+](=O)[O-])c(C(C)(C)C)c1[N+](=O)[O-]`: the outcome in assay [1], in assay [2], in assay [3], in assay [4], in assay [5] and in assay [6] was inactive. Besides, the outcome in [7], in assay [8], in assay [9] and in [10] was inactive.

For `Nc1ccc(N)cc1`, the outcome in assay [1], in [2], in [3], in assay [4], in assay [5] and in assay [6] was inactive. The result in assay [7], in assay [8], in [9] and in [10] was inactive.

As for `C[C@]12CC[C@@H](O)C[C@@H]1CC[C@@H]1[C@@H]2CC[C@]2(C)C(=O)CC[C@@H]12`, the result in assay [1], in assay [2], in assay [3], in [4], in assay [6] and in assay [7] was inactive. For the same compound, the result in [8], in assay [9] and in assay [10] was inactive. The AC50 in [5] is 29 µM (active).

Consider `CCOP(=S)(OCC)OP(=S)(OCC)OCC`, for which the result in [1], in assay [2], in assay [3], in assay [4], in assay [5] and in [6] was inactive. In addition, the result in assay [8], in [9] and in [10] was inactive. The AC50 in assay [7] is 29 µM (active).

As to `OCCCCO`, the outcome in assay [1], in assay [2], in assay [3], in assay [4], in assay [5] and in assay [6] was inactive. Further, the result in assay [7], in assay [8], in assay [9] and in assay [10] was inactive.

`Oc1c(Cl)cc(Cl)cc1Cl`: the result in assay [1], in assay [2], in [3], in assay [4], in assay [5] and in assay [6] was inactive. Further, the result in [7], in [8], in assay [9] and in assay [10] was inactive.

In the case of `CCOP(=O)(OCC)SCCSCC`, the result in assay [1], in assay [2], in assay [3], in assay [4], in assay [5] and in [6] was inactive. The outcome in assay [7], in [8], in assay [9] and in assay [10] was inactive.

In the case of `O=[N+]([O-])c1cccc2ccccc12`, the result in assay [1], in assay [2], in assay [3], in assay [4], in assay [5] and in assay [6] was inactive. Also, the result in assay [7], in assay [8], in [9] and in assay [10] was inactive.

As to `CCN(CC)C(=O)C(Cl)=C(C)OP(=O)(OC)OC`, the result in assay [1], in assay [2], in assay [3], in [4], in assay [5] and in assay [6] was inactive. Moreover, the outcome in [7], in [8], in [9] and in [10] was inactive.

Take `CCOC(=O)CCN(SN(C)C(=O)Oc1cccc2c1OC(C)(C)C2)C(C)C`: the result in assay [1], in assay [2], in [5], in [6], in assay [8] and in assay [9] was inactive. For the same compound, the result in assay [10] was inactive. Moreover, the AC50 in assay [3] was 12.2 µM (active); in assay [4] it was 20 µM (active); in [7] it was 20 µM (active).

Turning to `Oc1ccc(Cc2ccc(O)cc2)cc1`, the result in assay [1], in [2], in assay [3], in assay [4], in [5] and in [6] was inactive. For the same compound, the result in [7], in [8], in [9] and in assay [10] was inactive.

For the compound `c1ccc2sc(SNC3CCCCC3)nc2c1`, the outcome in assay [1], in assay [2], in [3], in assay [4], in assay [5] and in assay [6] was inactive. Moreover, the outcome in assay [7], in assay [8], in assay [9] and in [10] was inactive.

Take `CC(C)=CC1C(C(=O)OCc2cccc(Oc3ccccc3)c2)C1(C)C` (stereo not given): the AC50 in assay [1] is 9.82 µM (active); in [3], 20 µM (active). In addition, the result in [2], in [4], in [5], in assay [6], in assay [7] and in assay [8] was inactive. For the same compound, the outcome in assay [9] and in [10] was inactive.
